From PubChem
An excerpt weighted towards active compounds, which were near 2.4% of everything screened.
CHRM1 antagonist – antagonists of human M1 muscarinic receptor; CHO-K1 hM1, Fluo-8 calcium fluorescence, ACh EC80 antagonist; inhibition, % at 3 µM; 360,000 tested, 1.3% active;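 active means percent inhibition above its own plate's cutoff, namely the mean of that plate's compound wells plus 3 SD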;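 further: peak over basal fluorescence ratio during 140 s after agonist addition; 0% = ACh EC80 plus DMSO and 100% = DMSO alone without agonist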
Target sequence (P11229 whole entry, looked up): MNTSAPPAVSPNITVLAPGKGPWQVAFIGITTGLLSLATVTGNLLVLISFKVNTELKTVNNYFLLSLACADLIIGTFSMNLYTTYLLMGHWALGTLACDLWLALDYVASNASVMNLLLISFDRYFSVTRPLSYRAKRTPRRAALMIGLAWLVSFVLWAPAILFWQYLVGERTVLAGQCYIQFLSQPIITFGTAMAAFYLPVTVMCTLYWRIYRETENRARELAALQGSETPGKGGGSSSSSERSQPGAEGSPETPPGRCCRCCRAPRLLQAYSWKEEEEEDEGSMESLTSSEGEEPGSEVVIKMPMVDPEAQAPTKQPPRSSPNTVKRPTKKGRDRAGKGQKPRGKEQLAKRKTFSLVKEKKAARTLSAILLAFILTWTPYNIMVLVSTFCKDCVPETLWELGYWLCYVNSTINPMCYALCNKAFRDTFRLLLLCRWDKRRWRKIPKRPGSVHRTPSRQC
M1 PAM parental – counter-screen for M1 PAMs: effect in parental CHO-K1 cells | ATP EC20, Fluo-8 calcium fluorescence; 0% at ATP EC20, 100% at ATP max | activation, % at 3 µM | 360,000 tested, 0.02% active | AID 602247;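 active means activation above the run cutoff, the mean activation of all test compounds plus 3 SD, cut at about 40% in these data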;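 further: peak over basal fluorescence ratio in a 140 s read after ATP addition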
CHRM1 agonist – activates human CHRM1 receptor; 360,000 tested, 0.33% active; P11229; AID 588814; activation, % at 3 µM; CHO-K1 hM1, Fluo-8 calcium fluorescence, agonist mode; 0% DMSO, 100% acetylcholine EC100;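 active means activation above the run's mean compound activation plus 3 SD, cut at about 16% in these data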;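 further: peak over basal fluorescence ratio within a 140 s kinetic read after compound addition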
M1 ag parental – M1 agonist counterscreen hit in parental CHO-K1 cells. Fluo-8 calcium fluorescence; scaled to maximal ATP response, vehicle zero. activation, % at 3 µM. 360,000 tested, 0.48% active. AID 602248; in the data active means activation above about 15%;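 further: untransfected CHO-K1 host cells lacking M1 receptor as counterscreen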
M1 PAM – positive allosteric modulators of human M1 muscarinic receptor; P11229; CHO-K1 hM1, Fluo-8 calcium fluorescence, ACh EC20; 0% = ACh EC20, 100% = maximal ACh; activation, % at 3 µM; 360,000 tested, 0.088% active; in the data active means activation above about 19%, passing the limit was not always enough
CHO-K1 Ca antag – nonselective inhibitor or artifact in parental CHO-K1 cells; AID 602250; ATP-induced calcium, Fluo-8 fluorescence; 360,000 tested, 0.6% active; inhibition, % at 3 µM;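 active means inhibition above a per-plate cutoff, the plate's mean sample inhibition plus 3 SD, cut at about 24% in these data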;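 further: 0% = DMSO plus EC80 ATP and 100% = DMSO alone without ATP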
Active calls of the source: *; x = not tested or not shown.

SMILES	CHRM1 antagonist	M1 PAM parental	CHRM1 agonist	M1 ag parental	M1 PAM	CHO-K1 Ca antag
Cc1onc(-c2c(Cl)cccc2Cl)c1C(=O)N1CCc2ccccc21	68*	8	-7	1	-21	-3
OC(C#CCCN1CCCCC1)(c1ccccc1)c1ccccc1	99*	10	-3	0	-27	-10
CC(=O)Nc1ccccc1OCC(=O)c1cc(C)n(Cc2cccs2)c1C	32*	2	1	9	-10	23
CC(=O)c1c(C)[nH]c(C(=O)CN2CCN(S(=O)(=O)c3ccccc3)CC2)c1C	8	9	-1	13	-6	-14
O=C(NCc1ccco1)C(=O)c1cn(CC(=O)N2CCCCC2)c2ccccc12	-4	14	-3	0	6	-6
CNC(=S)N/N=C(\C)c1ccc(C)c(C)c1	-1	-5	-4	0	3	8
COc1cccc(C(=O)NCC(c2ccc3c(c2)OCO3)N2CCN(c3ccc(F)cc3)CC2)c1 (stereo not drawn)	28*	-12	-7	1	-26	0
CC1CCCN(CC(=O)N2c3ccccc3Sc3ccccc32)C1 (stereo not drawn)	81*	10	-6	2	-23	-14
CCCCOc1ccc(C(=O)N2CCCC2C(=O)O)cc1 (stereo not drawn)	-4	4	-3	0	3	-4
CCOC(=O)C1CCCN(C(=O)CCCn2nnnc2CN2CCOCC2)C1 (stereo not drawn)	4	11	49*	1	-20	-19
CCOC(=O)CSc1nc2sc3c(c2c(=O)n1C1CCCCC1)CCN(C)C3	24*	8	-7	0	-25	1
OCCN1CCN(CC/C=C2/c3ccccc3Sc3ccc(C(F)(F)F)cc32)CC1	36	17	-5	3	-24	-5
CCCCNc1c(CC(C)C)nc2nc(C)cc(C)n12	x	-9	x	-1	x	25*
COC(=O)C1CCN(C(=O)COC(=O)C2CCN(S(=O)(=O)c3ccc(C)c(C)c3)CC2)CC1	-7	9	-5	1	4	2
O=C(C1CCN(S(=O)(=O)c2cccc3cccnc23)CC1)N1CCn2c1nc1ccccc12	11	10	43*	2	-1	-3
COc1ccc(N(C)S(=O)(=O)c2cccc(C(=O)NCC(c3ccco3)N3CCCC3)c2)cc1 (stereo not drawn)	4	12	-6	2	-8	-10
CCOC(=O)COc1nc(-c2ccccc2)cc(-c2ccco2)c1C#N	40*	15	-5	1	-22	0
CC(=O)Nc1nc2[nH]ccc2c(=O)[nH]1	-12	18	-3	1	7	-9
CCOC(=O)C1CCN(c2ncnc3c2[nH]c2cccc(OC)c23)CC1	4	6	-3	2	-5	-6
OC(CNCCC(c1ccccc1)c1ccccc1)COc1ccccc1 (stereo not drawn)	31*	3	-6	8	-15	2
COc1ccccc1COc1cccn2c(N(C)C(=O)CCC3CCCC3)c(C)nc12	25	17	-7	4	-27	-1
Cc1ccc(CN(C(=O)CNC(=O)c2cccs2)C(C(=O)NCC2CCCO2)c2ccccc2)cc1 (stereo not drawn)	43*	3	-1	7	-27	-3
O=C1Nc2c(ccc(Cl)c2Cl)C(=O)C1(F)c1ccccc1 (stereo not drawn)	-2	17	-4	3	2	-1
CCN(CC)c1ccc(NC(=O)COC(=O)C2CCN(c3ccc(C(F)(F)F)cn3)CC2)cc1	-11	16	-4	1	9	7
CCOC(=O)c1ccc2c(c1)nc(C1CCN(S(=O)(=O)c3cccs3)CC1)n2CC	15	3	-5	15*	-23	-6
SMILES	CHRM1 antagonist	M1 PAM parental	CHRM1 agonist	M1 ag parental	M1 PAM	CHO-K1 Ca antag
COCCNc1nc(NCc2cccs2)nc2ccsc12	91*	-18	93*	85*	-33	64*
CC(C)(C)C(=O)/C=c1\[nH]c(=O)/c(=C\c2ccc(C#N)cc2)s1	-15	-7	1	0	12	25*
CSCCC(NC(=O)c1ccc(Cl)c([N+](=O)[O-])c1)C(=O)N1CCN(C/C=C/c2ccccc2)CC1 (stereo not drawn)	2	5	20*	0	-2	-11
C[C@H](NC(=O)[C@@H]1CCCN1C(=O)[C@@H]1CCCN1C(=O)c1cccc2ccccc12)c1ccccc1	x	17	x	-1	x	-25
COc1cc2c3c(cccc3c1)C(=O)N(CCN1CCCC1)C2=O	-1	13	-8	0	-2	-14
Cc1ccc(NC(=O)CCS(=O)(=O)c2cccc3nonc23)c(Br)c1	-11	21	-5	1	8	-14
CCOC(=O)c1ccc(NC(=S)N2CCC(C(N)=O)CC2)cc1	8	18	-10	1	-10	-7
CC1([N+](=O)[O-])COC(c2cccc3ccccc23)OC1 (stereo not drawn)	11	-15	-2	0	-9	26*
CN(C(=O)COC(=O)c1nc(-c2ccccc2)n(-c2ccccc2)n1)C1CCS(=O)(=O)C1 (stereo not drawn)	64*	-3	-4	0	-21	-6
Cc1cnc(NC(=O)COc2ccccc2)s1	15	-9	-2	0	-2	25*
COc1cc(/C=N/NS(=O)(=O)c2ccc(Br)cc2)ccc1O	-8	7	1	1	4	-5
CSc1nc2c(c(=O)[nH]1)C(c1ccc(F)cc1)CC(=O)N2 (stereo not drawn)	-10	18	-5	3	16	-9
O=C(c1nn(Cc2ccccc2)c(=O)c2ccccc12)N1CCN(C/C=C/c2ccccc2)CC1	95*	19	-5	1	-22	5
CS(=O)(=O)c1ccc(C(=O)Nc2ccc(N3CCCC3)cc2)c(Cl)c1	0	0	-12	0	8	-3
O=C(Nc1ccccc1N1CCOCC1)c1ccccc1NS(=O)(=O)c1ccc(F)c(F)c1	-13	-6	14	9	-1	24*
COC(=O)c1cc(S(=O)(=O)N2CCN(c3cccc(C)c3C)CC2)c[nH]1	34*	-3	0	8	-21	13
COc1ccc(-c2cc(C(=O)N(C)CC(=O)Nc3cccc(F)c3)c3ccccc3n2)cc1OC	37*	-11	3	9	-15	14
CCOCCn1ccc2c(OCC(=O)Nc3ccccc3OC)cccc2c1=O	30*	-28	-3	4	-14	12
Cc1cc(C)c(OCC(=O)OCC(=O)NCc2cccs2)c(C)c1	-7	-12	-2	0	1	5
O=C(CNCCO)N1N=C(c2cccs2)CC1c1cccs1 (stereo not drawn)	-9	8	-16	0	7	-16
Cc1ccsc1C(=O)NC1CCCN(Cc2ccc(Cl)cc2)C1 (stereo not drawn)	-1	10	9	0	0	-3
CCOC(=O)N1CCC(n2c(SCC(=O)NCCc3ccc(S(N)(=O)=O)cc3)nc3ccccc3c2=O)CC1	-3	5	-2	0	3	-10
CCCC(=O)Nc1ccc(-c2csc(N/N=C\c3ccncc3)n2)cc1	7	-27	4	3	12	14
CCSc1nnc(-c2ccncc2)o1	-6	8	-3	0	5	-4
